Sampled rows, rich in hits. Any-hit rate of the full collection: about 4.6%.
V-ATPase pH – regulators of yeast V-ATPase proton pumping, primary screen, pHLuorin cytosolic pH fluorescence; S. cerevisiae; response, % at 10 µM; 350,000 compounds, 0.37% hits; AID 504577, 2011; in the data active means response mostly above about 7.3%, no sharp cut-off; inactive means mostly below about 5.4%; further: actives read high
TIM10 inh – growth inhibitors of isogenic TIM10 control yeast, primary screen, counter-screen for tim10-1 yeast inhibitor project, luminescence, uHTS. S. cerevisiae TIM10 strain growth, BacTiter-Glo luminescence, 24 h. inhibition, % at 10 µM. 330,000 compounds, 1.4% hits;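 active means inhibition of 40% or more at the single tested concentration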;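 further: wild-type TIM10 isogenic control strain grown at permissive 25 °C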
tim10-1 inh – growth inhibitors of tim10-1 mutant yeast, primary screen, luminescence, uHTS. S. cerevisiae tim10-1 ts strain growth, BacTiter-Glo, 24 h. inhibition, % at 20 µM. 330,000 compounds, 2.2% hits;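 active means inhibition of at least 40%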;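 further: mutant grown at 25 °C; 0% = DMSO wells with yeast and 100% = wells holding no yeast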
SKKanGAS inh – S. pyogenes SKKanGAS growth inhibitors in kanamycin, primary screen, streptokinase expression inhibitor project, SKKanGAS strain, BacTiter-Glo luminescence | 300,000 compounds, 1.3% hits | 6 h | inhibition, % at 7.5 µM;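 active means mean replicate score, as percent of positive control median, at least 50; inconclusive means mean below 50 but one replicate at or above 50; inactive means mean and every replicate below 50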;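 further: strain carries kanamycin resistance gene driven by streptokinase promoter and grows in 40 µg/ml kanamycin; loss of luminescence reflects streptokinase promoter inhibition or plain growth inhibition; 0% = median of DMSO wells and 100% = positive control at its reference dose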
PfHsp90 set2 – growth inhibition of PfHsp90-expressing yeast, primary screen, antimalarial PfHsp90 inhibitor project, S. cerevisiae, BacTiter-Glo luminescence, single point, set 2. BacTiter-Glo ATP, 48 h; yeast lacking PDR1 and PDR3 efflux regulators. inhibition, % at 9.4 µM. 310,000 compounds, 0.32% hits. AID 504621, 2011;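 active means every replicate shows inhibition above about 80%, whatever the replicate mean, limit read from the data; inconclusive means mean inhibition reaches the set limit but some replicate falls short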;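 further: 0% = DMSO neutral controls and 100% = 20 µM radicicol positive controls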
tim23-1 inh – growth inhibitors of tim23-1 mutant yeast, primary screen, luminescence, uHTS | S. cerevisiae tim23-1 growth, BacTiter-Glo luminescence, 24 h | inhibition, % at 20 µM | 330,000 compounds, 1.3% hits;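 active means growth inhibition of the mutant yeast at or above 50%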;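 further: temperature-sensitive mutant grown at 25 °C; plate controls were DMSO-treated mutant yeast for no effect and medium wells lacking yeast for full effect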
TIM10 conf – growth inhibitors of wild-type TIM10 yeast, confirmation, counter-screen for tim10-1 synthetic lethality project, single concentration, luminescence, S. cerevisiae. 4,600 compounds, 63% hits. AID 463215, 2010. S. cerevisiae tim10 strain growth, BacTiter-Glo luminescence, 24 h. shares compounds with TIM10 inh. inhibition, % at 10 µM;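 active means inhibition of yeast growth at or above a set limit in either of two replicates at 10 µM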;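 further: this counterscreen used the strain with wild-type TIM10; 0% = yeast with DMSO and 100% = medium wells lacking yeast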
* marks the source's active call; other numbers are inactive results; u = inconclusive; x = not tested or not shown.

SMILES	V-ATPase pH	TIM10 inh	tim10-1 inh	SKKanGAS inh	PfHsp90 set2	tim23-1 inh	TIM10 conf
CCOC(=O)CN1C(=O)N[C@@H](CCc2ccccc2)[C@H](C(C)=O)[C@H]1C	-5.4	14.0	2.7	-3.7	1.6	13.7	x
CSc1nc(NCc2ccco2)c2ccccc2n1	1.4	40.1*	37.9	3.3	-7.8	15.5	22.1
CCC(C)[C@H](NS(=O)(=O)c1ccc(C)cc1)C(=O)N1CCC(C(=O)N[C@@H](Cc2ccccc2)C(=O)O)CC1 (stereo partly drawn)	-1.4	2.7	-2.3	0.2	2.8	13.8	x
COC(=O)C(C)N(C(=O)c1cccc2ccccc12)c1c(C)cccc1C (stereo not drawn)	4.8	41.8*	27.2	2.8	-6.2	44.4	30.8*
O=C1CCNc2cc3ccccc3cc21	-5.8	42.1*	31.7	-5.6	13.3	14.4	30.9
CCn1c(SCC(=O)Nc2ccc(F)cc2)nnc1C1CC1	5.7	-12.5	-10.7	-1.0	10.5	6.2	x
CCC(=O)Nc1ccc2c(c1)C(=O)c1ccccc1C2=O	-1.3	42.0*	34.6	-0.6	-0.2	36.1	28.3
Cc1ccc([N+](=O)[O-])cc1N/C=C1\CCCCC1=O	-3.5	-30.1	-10.2	1.2	0.3	2.3	x
Cc1ccc(S(=O)(=O)NCCSc2nnnn2-c2cc(C)ccc2C)cc1	1.0	45.2*	30.2	-4.3	-3.9	24.3	9.0
N/C(Cc1ccc(Cl)cc1)=N\OC(=O)c1cccc2ccccc12	-3.3	75.5*	10.3	0.5	128.3*	35.7	76.3*
O=C(Nc1nc(-c2ccc(Cl)cc2)cs1)c1cccnc1	2.8	5.1	18.2	2.6	-1.8	5.2	x
CCOC(=O)/C=C/C(=O)OCC(=O)Nc1c(Cl)cccc1Cl	-1.6	15.2	0.4	-2.1	5.0	23.6	x
COc1cc(CC(=O)N2CCN(C(=O)C3CCCO3)CC2)cc(OC)c1OC (stereo not drawn)	-2.0	-5.5	-13.2	x	x	-3.1	x
COc1ccccc1C(=O)C1CCCN(C(=O)c2snnc2C)C1 (stereo not drawn)	3.9	-18.5	14.0	17.1	-4.9	6.5	x
ONC(=Nc1ccccc1Cl)c1c(F)cccc1F	3.9	-11.3	-11.7	-0.8	-6.9	10.0	x
Oc1ccc2ccccc2c1CNc1ccc(Br)cc1	x	30.6	15.9	0.5	x	24.9	x
CCSc1nc2ccccc2[nH]1	-1.8	4.6	7.0	12.9	7.7	30.7	x
O=C(CCC1CCCCC1)Nc1ccc(C(=O)c2ccncc2)cc1	-4.6	43.0*	34.5	-2.7	-6.5	43.0	39.2*
Cc1cc2occ(CC(=O)NC3=NCCS3)c2cc1C(C)C	-5.0	40.1*	33.2	65.4*	6.1	4.2	36.7*
Clc1ccc(-c2n[nH]c3c2CCCC3)cc1	-0.3	40.9*	23.9	-6.5	-14.1	42.1	34.0*
Cc1ccc(-n2c(C)cc(/C([O-])=C(/C(=S)Nc3ccc(F)c(Cl)c3)[n+]3ccccc3)c2C)cc1	0.4	41.1*	10.3	22.5	x	-15.4	-16.8
CCCN=C(C)c1c(-c2ccccc2)[nH]n(-c2nc3ccccc3s2)c1=O	1.5	45.4*	27.3	17.1	x	26.3	39.5*
Cc1ccc(/C=C/C(=O)N2CCN(S(=O)(=O)c3c(C)c(C)cc(C)c3C)CC2)o1	-4.4	40.9*	26.1	10.6	-26.0	30.2	-17.8
CCC(C)(C)C1CCC(=NNC(=S)Nc2cccnc2)CC1 (stereo not drawn)	1.3	41.5*	32.6	11.5	-26.9	45.5	45.2*
CCc1ccccc1NC(=S)N(Cc1ccco1)C(C)c1cccs1 (stereo not drawn)	-0.3	80.9*	20.7	1.8	-2.6	31.9	23.0
SMILES	V-ATPase pH	TIM10 inh	tim10-1 inh	SKKanGAS inh	PfHsp90 set2	tim23-1 inh	TIM10 conf
O=C(c1cn(-c2ccccc2)nc1-c1ccc(Br)cc1)N1CCOCC1	1.2	49.7*	37.4	-4.6	19.1	45.4	-9.6
Cc1nn(Cc2ccc(Cl)cc2)c(=O)n1N(C)c1ncc(C(F)(F)F)cc1Cl	0.5	55.4*	39.9	11.1	-2.6	5.3	-1.1
COC(=O)c1c(N)sc(Cc2ccccc2)c1C	0.5	4.7	18.6	11.9	-25.8	26.0	x
CN(C)CCN(C(=O)C1=COCCO1)c1nc2ccc(F)cc2s1	3.5	64.3*	34.4	-0.6	10.7	26.2	12.9
CC1=NN(c2ccccc2)C(=O)/C1=C/c1ccc(Cl)cc1	-1.2	25.4	23.6	-1.2	-4.1	41.6	x
CC(=O)Nc1ccc(NC(=S)NC(=O)C2CCCC2)cc1	-0.4	4.4	33.4	-2.1	7.7	31.2	x
Cc1ccc2oc(=O)c3cc(C(=O)NCCCN4CCc5ccccc5C4)sc3c2c1	4.4	55.0*	33.3	15.0	5.1	38.6	28.0
Cc1cccc(C(=O)NC(=S)Nc2ccccc2C(=O)O)c1	-0.2	10.4	10.4	6.4	-28.9	18.0	x
CCc1c(-c2ccccc2)nc2sc3c(c2c1N)CCCC3	3.5	45.4*	38.2	15.2	11.6	35.0	48.7*
C/C(=N\NC(=S)Nc1ccccc1C)c1cc2ccccc2o1	-2.1	41.9*	25.0	12.6	-28.1	32.8	21.6
CN(C)c1ccc(/C=C/C(=O)c2ccccc2O)cc1	-0.1	38.6	20.6	-5.1	13.7	16.7	x
O=[N+]([O-])c1cccc(-c2ccc3nnc(SCc4cccnc4)n3n2)c1	-1.2	x	x	x	0.3	x	x
CSc1ccc2c(c1)N(CCC1CCCCN1C)c1ccccc1S2 (stereo not drawn)	-0.4	52.5*	23.0	11.0	-5.7	17.0	29.1
O=C(Oc1ccc2c(=O)c(Cl)coc2c1)c1cccnc1	-1.6	45.1*	-12.1	-9.7	7.9	-26.9	-13.2
CCOc1ccc(/C=N/n2c(SC)nnc2-c2ccccc2)cc1OCC	-3.1	43.2*	14.0	-1.4	-16.3	19.2	21.0
CC(=O)Oc1ccc2occ(-c3ccccc3)c2c1	1.8	16.8	24.1	5.8	-10.6	26.9	x
O=[N+]([O-])c1ccccc1OCc1nc(-c2cccs2)no1	2.9	1.4	29.8	4.4	-55.0	29.6	x
[O-][n+]1ccccc1/C=C/c1ccccc1	1.5	-10.8	-8.7	0.8	18.4	-14.4	x
COc1ccc(C/C(N)=N/OC(=O)Cc2ccccc2)cc1	-2.5	52.2*	35.9	9.4	x	29.6	28.2
Cc1cc(C)cc(C(=O)OCC(=O)NC(=O)NC2CCCC2)c1	-3.4	96.4*	-19.1	x	-9.8	11.3	-19.7

Source: PubChem BioAssay
